Results on 8 molecules are retold here after PubChem BioAssay (NCI).

This is part of a sample that, as a whole, favours compounds with a hit. Of some 83,000 tested, about 20% had one in any assay.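 Cells were grown in 96-well plates and exposed to the test compound at a single concentration for 48 hours; results are reported as percent growth, with values below 10 considered active.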 Values without a mark were called inactive. Active and inactive are the calls of the source.

Among the test systems are SR leukemia; RPMI-8226 leukemia; OVCAR-8 ovarian; OVCAR-5 ovarian; OVCAR-4 ovarian; SK-OV-3 ovarian; IGROV1 ovarian; OVCAR-3 ovarian; HS 578T breast; NCI/ADR-RES ovarian; T-47D breast; BT-549 breast; MDA-MB-435 melanoma; SW-620 colon; MCF7 breast; HCT-116 colon; HCC-2998 colon; KM12 colon.
Common to all, as to assay: NCI-60 one-dose screen, 48 h (100 = growth as untreated, 0 = no growth, -100 = all killed)
Holding throughout (settings): 10 µM unless noted

As to `Cc1ccc(C(C(N)=O)C(C(N)=O)c2ccccc2)cc1` (centres undefined), the growth in the test on SR leukemia is 92%; with RPMI-8226 leukemia it was 95.4%; in the test with OVCAR-8 ovarian it was 103%; in the test with OVCAR-5 ovarian, 114%; with OVCAR-4 ovarian, 115%; in the test with SK-OV-3 ovarian, 114%. The growth in the test on IGROV1 ovarian is 105%; in the test with OVCAR-3 ovarian, 114%; with HS 578T breast, 124%; in the test with NCI/ADR-RES ovarian, 122%; in the test on T-47D breast, 112%; in the test with BT-549 breast it was 113%. Moreover, the growth in the test on MDA-MB-435 melanoma was 109%; with SW-620 colon, 105%; in the test on MCF7 breast, 112%; in the test with HCT-116 colon, 101%; with HCC-2998 colon, 112%; with KM12 colon, 105%.
Turning to `Cc1cc(Cl)ccc1NC(=O)c1cc2ccccc2cc1O`, the growth in the test with SR leukemia was 3.8% (active); in the test with RPMI-8226 leukemia, 6.82% (active); in the test on OVCAR-8 ovarian, 7.81% (active); in the test with OVCAR-5 ovarian it was 30.5%; in the test with OVCAR-4 ovarian, 22%; in the test with SK-OV-3 ovarian it was 36.7%. Also, the growth with IGROV1 ovarian is 17.9%; in the test on OVCAR-3 ovarian it was -3.47% (active); with HS 578T breast, -7.72% (active); in the test on NCI/ADR-RES ovarian, 4.6% (active); in the test on T-47D breast it was 12.6%; in the test with BT-549 breast, 26.6%. The growth with MDA-MB-435 melanoma is 30.1%; in the test with SW-620 colon, 11.2%; in the test with MCF7 breast it was 2.86% (active); with HCT-116 colon, 7.95% (active); in the test on HCC-2998 colon, 15%; in the test on KM12 colon it was 7.04% (active).
`Nc1ncnc2c1N=C(c1ccc3c(c1)OCO3)CC(c1cccc(Nc3ccnc4cc(Cl)ccc34)c1)N2` (centres undefined): the growth with SR leukemia was 3.03% (active); in the test on RPMI-8226 leukemia it was -24% (active); in the test with OVCAR-8 ovarian, 51.1%; in the test with OVCAR-5 ovarian, 97%; in the test on OVCAR-4 ovarian, 60.7%; with SK-OV-3 ovarian, 79.2%. The growth is 59.4% with IGROV1 ovarian; 67.7% with OVCAR-3 ovarian; 87.1% with HS 578T breast; 56.8% with NCI/ADR-RES ovarian; 43.3% in the test with T-47D breast; 74.5% in the test with BT-549 breast. The growth in the test on MDA-MB-435 melanoma was 51.6%; with SW-620 colon it was 25.4%; with MCF7 breast, 8.54% (active); in the test with HCT-116 colon, 6.7% (active); with HCC-2998 colon, 72%; in the test on KM12 colon, 30.5%.
`CC(C)N1CCN(Cc2ccc3c(NNC(=O)c4ccccc4)nc4cc(F)ccc4n23)CC1`: the growth in the test on SR leukemia is 8.09% (active); in the test with RPMI-8226 leukemia, 26.5%; with OVCAR-8 ovarian it was 17.9%; in the test with OVCAR-5 ovarian it was 59.6%; in the test on OVCAR-4 ovarian, 21.2%; in the test with SK-OV-3 ovarian it was 35%. Moreover, the growth is 21.4% in the test on IGROV1 ovarian; 39.8% with OVCAR-3 ovarian; 75.8% with HS 578T breast; 6.16% (active) in the test with NCI/ADR-RES ovarian; 20.3% with T-47D breast; 45.6% in the test on BT-549 breast. For the same molecule, the growth in the test on MDA-MB-435 melanoma was 30.5%; in the test on SW-620 colon, 24.9%; in the test on MCF7 breast it was 9.7% (active); in the test on HCT-116 colon, 24.5%; in the test with HCC-2998 colon it was 25%; with KM12 colon, 23.1%.
Regarding `O=C1c2cccnc2C(=O)c2c1c(C(=O)NCCn1ccnc1)c1ccccn21`, the growth in the test with SR leukemia was 7.94% (active); in the test with RPMI-8226 leukemia, 55.8%; with OVCAR-8 ovarian, 4.37% (active); with OVCAR-5 ovarian, 92.1%; in the test with OVCAR-4 ovarian, -47.6% (active); in the test on SK-OV-3 ovarian, 48.4%. Further, the growth is 26.3% with IGROV1 ovarian; 3.37% (active) in the test with OVCAR-3 ovarian; 65.6% in the test with HS 578T breast; 75.3% in the test with NCI/ADR-RES ovarian; 24.2% in the test with T-47D breast; 45.8% in the test on BT-549 breast. In addition, the growth is -84.2% (active) in the test with MDA-MB-435 melanoma; 12.9% in the test on SW-620 colon; 0.25% (active) in the test on MCF7 breast; -8.04% (active) in the test with HCT-116 colon; 22.4% in the test with HCC-2998 colon; 31.3% with KM12 colon.
As for `COc1ccc(-c2nc(SCC(C)C)nc(N/N=C\c3ccc(F)cc3)c2C#N)cc1`, the growth is 46.7% in the test on SR leukemia; 98.2% in the test on RPMI-8226 leukemia; 96.3% in the test with OVCAR-8 ovarian; 95.6% with OVCAR-5 ovarian; 8.96% (active) with OVCAR-4 ovarian; 112% in the test on SK-OV-3 ovarian. Also, the growth was 80.5% in the test with IGROV1 ovarian; 70.5% with OVCAR-3 ovarian; 62.4% in the test on HS 578T breast; 84.2% with NCI/ADR-RES ovarian; 80.7% in the test with T-47D breast; 89.9% in the test on BT-549 breast. Besides, the growth in the test on MDA-MB-435 melanoma is 92.5%; in the test with SW-620 colon it was 67.9%; in the test on MCF7 breast it was 81.2%; in the test on HCT-116 colon, 60%; in the test on HCC-2998 colon it was 104%; in the test with KM12 colon, 97.4%.
In the case of `CC(=O)[C@@H]1CCC=C2CC[C@]3(C)[C@@H](CC[C@@H]4[C@@]5(C)CCCNC(C)(C)[C@@H]5CC[C@]43C)[C@H]21`, the growth with SR leukemia is -45.2% (active); in the test on RPMI-8226 leukemia, -49.2% (active); in the test with OVCAR-8 ovarian, -84.4% (active); with OVCAR-5 ovarian, 16.8%; in the test with OVCAR-4 ovarian it was -67.5% (active); with SK-OV-3 ovarian, 93%. The growth in the test with IGROV1 ovarian was -94.2% (active); in the test with OVCAR-3 ovarian, -93.3% (active); in the test on HS 578T breast, -30.9% (active); with NCI/ADR-RES ovarian, -52.2% (active); in the test on T-47D breast, 33.9%; in the test on BT-549 breast, 75.9%. Besides, the growth in the test with MDA-MB-435 melanoma is -71.1% (active); in the test with SW-620 colon, -58.9% (active); with MCF7 breast, -72.9% (active); in the test on HCT-116 colon, -96.2% (active); in the test on HCC-2998 colon, -93.8% (active); in the test with KM12 colon, -79% (active).
For the molecule `Clc1ccc(CNc2c3ccccc3nc3ccccc23)cc1`, the growth in the test with SR leukemia was 2.32% (active); with RPMI-8226 leukemia, 8.02% (active); in the test on OVCAR-8 ovarian, 31.9%; with OVCAR-5 ovarian, 50.5%; in the test on OVCAR-4 ovarian it was 33.1%; in the test with SK-OV-3 ovarian, 60%. In addition, the growth with IGROV1 ovarian was 31.7%; in the test with OVCAR-3 ovarian, 51.1%; in the test with HS 578T breast, 53.8%; with NCI/ADR-RES ovarian, 36.7%; in the test with T-47D breast, 43.4%; with BT-549 breast, 70.9%. For the same molecule, the growth in the test on MDA-MB-435 melanoma was 60.7%; with SW-620 colon, 31%; with MCF7 breast, 16%; in the test on HCT-116 colon, 15.7%; in the test on HCC-2998 colon, -10.2% (active); in the test with KM12 colon it was 35.6%.
